Measurements taken from PubChem BioAssay (NCATS).
Results filed as inconclusive are left out. Where a call stands in place of a potency, no number is given. The source made the active and inactive calls. Unless noted, calls come from the whole dose curve; as a rule, active = well fitted curve in the direction sought with a large enough effect; inconclusive = small, poorly fitted or top-dose-only effect, or another doubt; inactive = no such curve, though single readings can be large; an effect the other way counts as inactive or inconclusive.

How the values were obtained:
[1] = qHTS for Inhibitors of the Functional Ribonucleoprotein Complex (vRNP) of Lassa (LASV) Arenavirus: LASV Primary Screen - GLuc reporter signal (AID 1347082; calls by dose curve; tested in HEK293 reporter line; note: series mostly up to about 57 µM; nearly all actives have a fitted effect of over 60% in size)
[2] = qHTS for Inhibitors of the Functional Ribonucleoprotein Complex (vRNP) of Lassa (LASV) Arenavirus: Viability assay - alamar blue signal for LASV Primary Screen (AID 1347083; calls by dose curve; tested in HEK293 reporter line; note: series mostly up to about 57 µM; nearly all actives have a fitted effect of over 80% in size)
[3] = qHTS for Inhibitors of the Functional Ribonucleoprotein Complex (vRNP) of Lymphocytic Choriomeningitis Arenaviruses (LCMV): Viability assay - alamar blue signal for LCMV Primary Screen (AID 1347085; calls by dose curve; tested in HEK293 reporter line; note: series mostly up to about 57 µM; nearly all actives have a fitted effect of over 80% in size)
[4] = biological target: Nucleoprotein (Lymphocytic choriomeningitis virus (strain Armstrong)) (UniProt P09992); assay: qHTS for Inhibitors of the Functional Ribonucleoprotein Complex (vRNP) of Lymphocytic Choriomeningitis Arenaviruses (LCMV): LCMV Primary Screen - GLuc reporter signal (AID 1347086; calls by dose curve; note: series mostly up to about 57 µM; nearly all actives have a fitted effect of over 70% in size)
[5] = qHTS of pediatric cancer cell lines to identify multiple opportunities for drug repurposing: Primary screen for TC32 cells (AID 1347089); note: nearly all actives have a fitted effect of over 60% in size
Outline: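 A viability screen of TC32 cells was run over 48 h, with primary MIPE doses spanning 0.78 nM–46 µM and NPC doses 0.59 nM–46 µM. ATP luminescence (CellTiter-Glo) served as the read-out.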

[6] = qHTS of pediatric cancer cell lines to identify multiple opportunities for drug repurposing: Primary screen for DAOY cells (AID 1347090); note: series mostly up to about 46 µM; nearly all actives have a fitted effect of over 55% in size
Outline: (§1)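 Eight- or eleven-point concentration series, 48 h treatment at 37 degrees C in growth media; readout CellTiter-Glo luminescence. Potency and efficacy were taken from the concentration-response curves.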

[7] = qHTS of pediatric cancer cell lines to identify multiple opportunities for drug repurposing: Primary screen for A673 cells (AID 1347092); note: nearly all actives have a fitted effect of over 45% in size
Outline: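 Titration-based qHTS on A673 cells: MIPE compounds spanned 11 points (0.78 nM to 46 µM final), NPC compounds 8 points (0.59 nM to 46 µM final). Viability after 48 h was measured by ATP luminescence.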

[8] = qHTS of pediatric cancer cell lines to identify multiple opportunities for drug repurposing: Primary screen for SK-N-MC cells (AID 1347093); note: potency is the fitted concentration of half-maximal effect
Outline: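 Metabolically active cells were quantified by ATP-dependent luminescence (CellTiter-Glo, 15 min at room temperature) following 48 h treatment. Cells had been plated at 500-1,000 per well and settled for 5 h beforehand.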

[9] = qHTS of pediatric cancer cell lines to identify multiple opportunities for drug repurposing: Primary screen for BT-37 cells (AID 1347094); note: series mostly up to about 57 µM
Outline: (§2)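 Luminescence from CellTiter-Glo served as readout of metabolically active cells after 48 h compound exposure. Titrations: MIPE 11-point, from 0.78 nM; NPC 8-point, from 0.59 nM (final). Concentration-response curves came straight from the primary screen.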

[10] = qHTS of pediatric cancer cell lines to identify multiple opportunities for drug repurposing: Primary screen for NB-EBc1 cells (AID 1347095)
Outline: as §2

[11] = qHTS of pediatric cancer cell lines to identify multiple opportunities for drug repurposing: Primary screen for U-2 OS cells (AID 1347096); note: nearly all actives have a fitted effect of over 50% in size
Outline: (§3)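 Cells (500-1,000/well) in growth media were settled 5 h at 37 degrees C, then given compounds for 48 h. Viability was read as CellTiter-Glo luminescence. Primary runs used MIPE at 11 points (0.78 nM-46 µM) and NPC at 8 points (0.59 nM-46 µM); follow-ups used 11 points.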

[12] = qHTS of pediatric cancer cell lines to identify multiple opportunities for drug repurposing: Primary screen for Saos-2 cells (AID 1347097); note: nearly all actives have a fitted effect of over 40% in size; note: potency is the fitted concentration of half-maximal effect
Outline: as §2

[13] = qHTS of pediatric cancer cell lines to identify multiple opportunities for drug repurposing: Primary screen for SK-N-SH cells (AID 1347098);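 note: DMSO served as neutral control and bortezomib at 2.3 µM as positive control; nearly all actives have a fitted effect of over 65% in size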
Outline: (§4)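 Cells (500-1,000/well) rested 5 h, then received compounds for 48 h; metabolically active cells were measured by CellTiter-Glo luminescence. Final concentrations spanned up to 46 µM (MIPE, 11-point) or 0.59 nM-46 µM (NPC, 8-point) in primary screens, 11-point in follow-ups.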

[14] = qHTS of pediatric cancer cell lines to identify multiple opportunities for drug repurposing: Primary screen for NB1643 cells (AID 1347099); note: nearly all actives have a fitted effect of over 50% in size
Outline: as §2

[15] = qHTS of pediatric cancer cell lines to identify multiple opportunities for drug repurposing: Primary screen for LAN-5 cells (AID 1347100); note: potency is the fitted concentration of half-maximal effect
Outline: as §3

[16] = qHTS of pediatric cancer cell lines to identify multiple opportunities for drug repurposing: Primary screen for BT-12 cells (AID 1347101); note: nearly all actives have a fitted effect of over 25% in size
Outline: as §4

[17] = qHTS of pediatric cancer cell lines to identify multiple opportunities for drug repurposing: Primary screen for Rh18 cells (AID 1347102); note: nearly all actives have a fitted effect of over 65% in size
Outline: as §3

[18] = qHTS of pediatric cancer cell lines to identify multiple opportunities for drug repurposing: Primary screen for SJ-GBM2 cells (AID 1347091)
Outline: as §1

Nucleoprotein (Lymphocytic choriomeningitis virus (strain Armstrong)), sequence (P09992 whole entry, looked up): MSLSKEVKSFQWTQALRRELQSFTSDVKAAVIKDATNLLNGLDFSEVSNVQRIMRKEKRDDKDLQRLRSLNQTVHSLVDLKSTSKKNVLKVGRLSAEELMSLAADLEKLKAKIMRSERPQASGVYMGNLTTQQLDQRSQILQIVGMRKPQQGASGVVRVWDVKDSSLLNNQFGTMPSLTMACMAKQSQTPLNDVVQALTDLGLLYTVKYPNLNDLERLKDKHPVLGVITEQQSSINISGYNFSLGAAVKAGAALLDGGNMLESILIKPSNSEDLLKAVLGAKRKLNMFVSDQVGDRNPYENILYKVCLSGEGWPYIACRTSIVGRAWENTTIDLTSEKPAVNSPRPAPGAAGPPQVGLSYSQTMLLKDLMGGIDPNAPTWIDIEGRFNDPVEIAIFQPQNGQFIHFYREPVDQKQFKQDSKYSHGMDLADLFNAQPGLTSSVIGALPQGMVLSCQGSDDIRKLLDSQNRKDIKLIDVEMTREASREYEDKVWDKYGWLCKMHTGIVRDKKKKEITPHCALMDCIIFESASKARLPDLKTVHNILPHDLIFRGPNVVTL

For `CNCC(=O)c1ccc(O)c(O)c1`, the Potency [1] was “inactive”, the Potency [2] was “inactive” and the Potency [3] was “inactive”. For the same molecule, the Potency [4] was “inactive”, the Potency [5] was “inactive” and the Potency [6] was “inactive”. The Potency [7] was “inactive”, the Potency [8] was “inactive” and the Potency [9] was “inactive”. The Potency [10] was “inactive”, the Potency [11] was “inactive” and the Potency [12] was “inactive”. The Potency [13] was “inactive”, the Potency [14] was “inactive” and the Potency [15] was “inactive”. The Potency [16] was “inactive” and the Potency [17] was “inactive”.

With `CNC(C)(C)Cc1ccccc1` the Potency [1] was “inactive”, the Potency [2] was “inactive” and the Potency [3] was “inactive”. For the same molecule, the Potency [4] was “inactive”, the Potency [5] was “inactive” and the Potency [6] was “inactive”. For the same molecule, the Potency [7] was “inactive”, the Potency [8] was “inactive” and the Potency [9] was “inactive”. The Potency [10] was “inactive”, the Potency [11] was “inactive” and the Potency [12] was “inactive”. The Potency [13] was “inactive”, the Potency [14] was “inactive” and the Potency [15] was “inactive”. The Potency [16] was “inactive” and the Potency [17] was “inactive”.

In the case of `c1ccc2c(c1)sc1ccccc12`, the Potency [1] was “inactive”, the Potency [2] was “inactive” and the Potency [3] was “inactive”. For the same molecule, the Potency [4] was “inactive”, the Potency [5] was “inactive” and the Potency [6] was “inactive”. The Potency [7] was “inactive”, the Potency [8] was “inactive” and the Potency [9] was “inactive”. The Potency [10] was “inactive”, the Potency [11] was “inactive” and the Potency [13] was “inactive”. The Potency [14] was “inactive”, the Potency [15] was “inactive” and the Potency [16] was “inactive”. For the same molecule, the Potency [17] was “inactive”.

For `Nc1ccccc1`, the Potency [1] was “inactive”, the Potency [2] was “inactive” and the Potency [3] was “inactive”. The Potency [4] was “inactive”, the Potency [5] was “inactive” and the Potency [6] was “inactive”. The Potency [7] was “inactive”, the Potency [8] was “inactive” and the Potency [9] was “inactive”. For the same molecule, the Potency [10] was “inactive”, the Potency [11] was “inactive” and the Potency [12] was “inactive”. For the same molecule, the Potency [13] was “inactive”, the Potency [14] was “inactive” and the Potency [15] was “inactive”. For the same molecule, the Potency [16] was “inactive” and the Potency [17] was “inactive”.

In the case of `CC(Cc1ccccc1)NCCn1cnc2c1c(=O)n(C)c(=O)n2C` (stereo not drawn), the Potency [1] was “inactive”, the Potency [2] was “inactive” and the Potency [3] was “inactive”. The Potency [4] was “inactive”, the Potency [5] was “inactive” and the Potency [6] was “inactive”. The Potency [7] was “inactive”, the Potency [9] was “inactive” and the Potency [10] was “inactive”. The Potency [11] was “inactive”, the Potency [12] was “inactive” and the Potency [13] was “inactive”. For the same molecule, the Potency [14] was “inactive”, the Potency [15] was “inactive” and the Potency [17] was “inactive”.

For `C[C@]12Cc3cn[nH]c3C[C@@H]1CC[C@@H]1[C@@H]2CC[C@@]2(C)[C@H]1CC[C@]2(C)O`, the Potency [1] was “inactive”, the Potency [2] was “inactive” and the Potency [3] was “inactive”. The Potency [4] was “inactive”, the Potency [5] was “inactive” and the Potency [7] was “inactive”. The Potency [9] was “inactive”, the Potency [12] was 26.6 µM (active) and the Potency [16] was “inactive”. For the same molecule, the Potency [17] was “inactive”.

With `CN(C)CCc1c[nH]c2cccc(OP(=O)(O)O)c12` the Potency [1] was “inactive”, the Potency [2] was “inactive” and the Potency [3] was “inactive”. The Potency [4] was “inactive”, the Potency [5] was “inactive” and the Potency [6] was “inactive”. The Potency [7] was “inactive”, the Potency [8] was “inactive” and the Potency [9] was “inactive”. For the same molecule, the Potency [10] was “inactive”, the Potency [11] was “inactive” and the Potency [12] was “inactive”. For the same molecule, the Potency [13] was “inactive”, the Potency [14] was “inactive” and the Potency [15] was “inactive”. The Potency [16] was “inactive” and the Potency [17] was “inactive”.

With `CCCCCCCCCC(=O)O[C@H]1CC[C@H]2[C@@H]3CCC4=CC(=O)CC[C@@H]4[C@H]3CC[C@]12C` the Potency [1] was “inactive”, the Potency [2] was “inactive” and the Potency [3] was “inactive”. For the same molecule, the Potency [4] was “inactive”, the Potency [6] was “inactive” and the Potency [7] was “inactive”. The Potency [8] was “inactive”, the Potency [9] was “inactive” and the Potency [10] was “inactive”. For the same molecule, the Potency [11] was “inactive”, the Potency [12] was “inactive” and the Potency [14] was “inactive”. The Potency [15] was “inactive”, the Potency [16] was “inactive” and the Potency [17] was “inactive”.

In the case of `O=C1OC(CCN2CCCCC2)OC1(c1ccccc1)c1ccccc1` (stereo not drawn), the Potency [1] was “inactive”, the Potency [2] was “inactive” and the Potency [3] was “inactive”. The Potency [4] was “inactive”, the Potency [5] was “inactive” and the Potency [18] was “inactive”. For the same molecule, the Potency [9] was “inactive”, the Potency [10] was “inactive” and the Potency [11] was “inactive”. For the same molecule, the Potency [12] was “inactive”, the Potency [15] was 4.73 µM (active) and the Potency [16] was “inactive”. The Potency [17] was “inactive”.

For `CC(C)C[C@H](CN)CC(=O)O`, the Potency [1] was “inactive”, the Potency [2] was “inactive” and the Potency [3] was “inactive”. For the same molecule, the Potency [4] was “inactive”, the Potency [5] was “inactive” and the Potency [6] was “inactive”. For the same molecule, the Potency [7] was “inactive”, the Potency [8] was 23.5 µM (active) and the Potency [9] was “inactive”. The Potency [10] was “inactive”, the Potency [11] was “inactive” and the Potency [12] was “inactive”. The Potency [15] was “inactive”, the Potency [16] was “inactive” and the Potency [17] was “inactive”.

For `c1ccc(N2CCNCC2)cc1`, the Potency [1] was “inactive”, the Potency [2] was “inactive” and the Potency [3] was “inactive”. For the same molecule, the Potency [4] was “inactive”, the Potency [5] was “inactive” and the Potency [6] was “inactive”. The Potency [7] was “inactive”, the Potency [9] was “inactive” and the Potency [10] was “inactive”. The Potency [11] was “inactive”, the Potency [12] was “inactive” and the Potency [13] was “inactive”. For the same molecule, the Potency [14] was “inactive”, the Potency [15] was “inactive” and the Potency [16] was “inactive”. For the same molecule, the Potency [17] was “inactive”.
